Consider 36 compounds from PubChem BioAssay AID1014 (NMMLSC, 2008).

Molecules are shown by their SMILES. Activity calls are given as the source filed them. Cut-off read from the data, not from the text of the source: active = inhibition of mean fluorescence above about 33%; inactive = the rest.

A short description of this experiment: blockers of bacterial quorum-sensing reporter fluorescence – flow cytometry, SAR analogs, SAR follow-up (AID 1014).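 Note: Staphylococcus aureus RN6390 with RNAIII-GFP reporter stimulated by AIP; bacteria incubated with compound for 3 hours at 37 °C.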 To be noted: at 20 µM, stronger effect = higher value; inhibition of percent positive cells: measured here: percent reporter-positive cells.

Regarding `CSCCC(NC(=O)c1ccccc1)C(=O)OCC(=O)Nc1sc2c(c1C#N)CCCC2` (configuration not stated), the inhibition of mean fluorescence was 40.6% (active) and the inhibition of percent positive cells is -0.2%.

Consider `COc1ccc(S(=O)(=O)c2nnn3c2nc(Nc2cccc(C)c2)c2ccccc23)cc1`, for which the inhibition of mean fluorescence was -7.2% (inactive) and the inhibition of percent positive cells was 0.1%.

`CCc1ccc(S(=O)(=O)c2nnn3c2nc(Nc2ccc(OC)cc2)c2sccc23)cc1`: the inhibition of mean fluorescence is 5.8% (inactive) and the inhibition of percent positive cells was -0.5%.

Consider `CC1CCCN(C(C(=O)Nc2ccc(C(C)C)cc2)c2cc3c(cc2[N+](=O)[O-])OCO3)C1` (configuration not stated), for which the inhibition of mean fluorescence is 14.1% (inactive) and the inhibition of percent positive cells is -0.2%.

As for `CC(C)c1ccc(S(=O)(=O)c2nnn3c2nc(N)c2ccccc23)cc1`, the inhibition of mean fluorescence was 11.1% (inactive) and the inhibition of percent positive cells came to 0.3%.

For `CCOC(=O)c1cnc2ccc(OC)cc2c1Nc1ccccc1C(=O)O`, the inhibition of mean fluorescence is -23.9% (inactive) and the inhibition of percent positive cells was -1.3%.

`O=C(O)c1ccccc1Nc1nc(N2CCCC2)nc(N2CCCC2)n1`: the inhibition of mean fluorescence was 10.8% (inactive) and the inhibition of percent positive cells was -0.3%.

Consider `COc1cc(Nc2cc(C)nc3nc(C)nn23)c(C(=O)O)cc1OC`, for which the inhibition of mean fluorescence is -11.6% (inactive) and the inhibition of percent positive cells came to 0.5%.

Turning to `CCc1ccc(Nc2nc3c(S(=O)(=O)c4ccc(Br)cc4)nnn3c3ccccc23)cc1`, the inhibition of mean fluorescence was -16.7% (inactive) and the inhibition of percent positive cells was found to be 0%.

Take `CC(=O)c1cc2cc(O)ccc2o1`: the inhibition of mean fluorescence was -1% (inactive) and the inhibition of percent positive cells was determined as 0.8%.

Take `CCOC(=O)c1c(COc2ccccc2)oc2ccc(O)cc12`: the inhibition of mean fluorescence was -1.1% (inactive) and the inhibition of percent positive cells was -0.9%.

For `O=C(O)c1ccccc1Nc1c([N+](=O)[O-])c(=O)oc2ccccc12`, the inhibition of mean fluorescence is -23.2% (inactive) and the inhibition of percent positive cells is -1.7%.

Regarding `CC(=O)c1cc2c(O)c(O)ccc2o1`, the inhibition of mean fluorescence was 17.9% (inactive) and the inhibition of percent positive cells was -0.1%.

In the case of `N#Cc1c(NC(=O)CN2C(=O)c3ccccc3C2=O)oc(-c2ccccc2)c1-c1ccccc1`, the inhibition of mean fluorescence is 41.7% (active) and the inhibition of percent positive cells was 0.2%.

With `CC(C)c1ccc(NC(=O)C(c2ccc3c(c2)OCO3)N2CCC3(CC2)OCCO3)cc1` (configuration not stated), the inhibition of mean fluorescence is 15.2% (inactive) and the inhibition of percent positive cells is -0.8%.

Take `O=C(NC1CCCC1)C(c1cc2c(cc1[N+](=O)[O-])OCO2)N1CCOCC1` (configuration not stated): the inhibition of mean fluorescence was -11.5% (inactive) and the inhibition of percent positive cells is -0.1%.

Regarding `CC1CCc2nn(CC(=O)Nc3ccc4c(c3)OCCO4)cc2C1` (configuration not stated), the inhibition of mean fluorescence is 4.5% (inactive) and the inhibition of percent positive cells came out at 0%.

With `CC1CCN(CC2CCN(C(=O)Nc3ccc4c(c3)OCCO4)CC2)CC1`, the inhibition of mean fluorescence was -3.7% (inactive) and the inhibition of percent positive cells is 0%.

In the case of `COc1ccccc1N1CCN(C(CNC(=O)c2ccc(F)cc2)c2cccnc2)CC1` (configuration not stated), the inhibition of mean fluorescence is 6.4% (inactive) and the inhibition of percent positive cells is -1.7%.

In the case of `CCOC(=O)c1cnc2ccc(OC(F)(F)F)cc2c1Nc1ccccc1C(=O)O`, the inhibition of mean fluorescence is 22.4% (inactive) and the inhibition of percent positive cells was 0.6%.

As for `O=C(Nc1ccc2c(c1)OCO2)C(c1ccccc1)N1CCC2(CC1)OCCO2` (configuration not stated), the inhibition of mean fluorescence was -2.7% (inactive) and the inhibition of percent positive cells was -0.2%.

As to `CC1CCN(C(C(=O)NC2CCCC2)c2cc3c(cc2[N+](=O)[O-])OCO3)CC1` (configuration not stated), the inhibition of mean fluorescence is -5.4% (inactive) and the inhibition of percent positive cells was -1%.

`COc1ccc(Nc2nc3c(S(=O)(=O)c4ccc(Br)cc4)nnn3c3ccccc23)cc1`: the inhibition of mean fluorescence is 2.8% (inactive) and the inhibition of percent positive cells is -0.8%.

Regarding `O=C(NCC(c1cccnc1)N1CCN(c2ccccc2F)CC1)c1cccc(Cl)c1` (configuration not stated), the inhibition of mean fluorescence is 67.2% (active) and the inhibition of percent positive cells is 3.5%.

As for `CCOC(=O)c1c(C)oc2cc(Br)c(O)c(C=O)c12`, the inhibition of mean fluorescence was -4.5% (inactive) and the inhibition of percent positive cells came to 2.9%.

Take `CC(C)c1ccc(S(=O)(=O)c2n[nH]n3c2nc(=O)c2ccccc23)cc1`: the inhibition of mean fluorescence is 80.5% (active) and the inhibition of percent positive cells came to 22.1%.

In the case of `COc1c(F)c(F)c(C(=O)O)c(Nc2ccc(C)cc2)c1F`, the inhibition of mean fluorescence is 9.1% (inactive) and the inhibition of percent positive cells was -1.6%.

Take `CCc1ccc(Nc2nc3c(S(=O)(=O)c4ccc(C(C)(C)C)cc4)nnn3c3ccccc23)cc1`: the inhibition of mean fluorescence was 3.7% (inactive) and the inhibition of percent positive cells is -0.1%.

Regarding `COc1ccc(Nc2nc3c(S(=O)(=O)c4ccc(C(C)C)cc4)nnn3c3ccccc23)cc1`, the inhibition of mean fluorescence is -10.2% (inactive) and the inhibition of percent positive cells is 0.3%.

On to `Cc1ccc(N=C2NC(=O)CC(C(=O)Nc3cccc4ccccc34)S2)cc1` (configuration not stated), for which the inhibition of mean fluorescence is -4.5% (inactive) and the inhibition of percent positive cells is -0.7%.

As for `O=C(NCC(c1cccnc1)N1CCN(c2ccccc2F)CC1)C1CCCCC1` (configuration not stated), the inhibition of mean fluorescence is -12.9% (inactive) and the inhibition of percent positive cells is -0.1%.

For `COc1ccc(C(=O)NCC(c2cccnc2)N2CCN(c3ccc(F)cc3)CC2)cc1OC` (configuration not stated), the inhibition of mean fluorescence is 3.4% (inactive) and the inhibition of percent positive cells was determined as 0%.

For `COc1ccc(Nc2nc3c(S(=O)(=O)c4ccc(C(C)(C)C)cc4)nnn3c3ccccc23)cc1`, the inhibition of mean fluorescence is -16.7% (inactive) and the inhibition of percent positive cells is -0.8%.

Regarding `Cc1ccc(Nc2c(F)c(F)c(F)c(F)c2C(=O)O)cc1`, the inhibition of mean fluorescence was 9.9% (inactive) and the inhibition of percent positive cells is -0.2%.

Turning to `O=C(Nc1ccc2c(c1)OCCO2)C(c1ccc(F)cc1)N1CCCCC1` (configuration not stated), the inhibition of mean fluorescence was 12.6% (inactive) and the inhibition of percent positive cells is -0.6%.

`Cc1ccc(C(C)C)c(OCC(=O)Nc2sc3c(c2C#N)CCCCC3)c1`: the inhibition of mean fluorescence is -18.6% (inactive) and the inhibition of percent positive cells was -0.9%.
